# KDM5B inh = blocks human KDM5B histone demethylase activity; Q9UGL1; KDM5B demethylase, FDH-coupled NADH fluorescence (FDH is formaldehyde dehydrogenase); Potency, µM (highest dose often 57.7 µM), most hits filed as inhibitors; 220,000 tested, 2.6% active; active = well fitted inhibition curve with a large enough effect; also: 0% is about no effect; nearly all actives have a fitted effect of over 70% in size
#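 Inhibition is measured as reduced NADH fluorescence generation from FDH coupling to formaldehyde release. Truncated KDM5BΔAP at 200 nM final acts on H3K4me3 peptide (12.5 µM in substrate mix) in pH 7.5 HEPES buffer with Tween-20, 30 min, room temperature.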
# * marks the source's active call; other numbers are inactive results; i = inactive. Many of the other results were omitted from the sample, so hits are more common in it than they were. Potency is read from the fitted curve at half-maximal effect.
SMILES,KDM5B inh
O=C1C2CCCN2C(=O)N1Cc1coc(-c2cccc(F)c2)n1 (stereo not given),i
COc1ccc(Nc2cc3c(cn2)CN(Cc2ccncc2)CCN3)cn1,i
COCc1ncc(C)n1CCNC(=O)c1ccoc1,i
O=C(c1ccccc1F)N1CCN(C(=O)c2nnn3c2COC(c2ccccc2)C3)CC1 (stereo not given),i
Cc1ccccc1CNC(=O)CCNS(=O)(=O)c1c(C)[nH]c(C)c1C(=O)N1CCCCC1,i
CC(C)(C)CC(=O)N[C@H]1C[C@H]2C(=O)Nc3ccc(-c4ccsc4)cc3C(=O)N2C1,i
CCCCNC(=O)Cn1c(=O)cc(C)c2c(C)nn(-c3ccc(CC)cc3)c21,i
COc1cc(SC)ccc1C(=O)OCC(=O)Nc1cc(C)ccc1C,i
Cc1nn(C(C)C)c(C)c1NC(=O)c1cc2sccc2n1C,i
Cn1nc(-c2nncn2CC2CC2)c2c1CCN(C(=O)C1CC1)C2,i
Cc1ccccc1/C=C/C(=O)NC1CC1,i
CCCN1CCN(CCNC(=O)Nc2cc(OC)cc(OC)c2)CC1,i
Cc1ccc(S(=O)(=O)c2nnn3c2nc(N2CCCCC2)c2ccccc23)cc1,i
COc1cc(/C(Cl)=N/O)cc(OC)c1OC,i
Cc1nc2cc(NS(=O)(=O)c3ccc(C#N)cc3)ccc2o1,i
COCCNc1nc2c(S(=O)(=O)c3ccccc3)nnn2c2ccccc12,i
O=C(Nc1cccc(Cl)c1)N[C@H]1C[C@H]2C(=O)NC[C@@H](CCC(=O)N3CCC(O)CC3)N2C1,i
CN(Cc1ccc(C(=O)NCC(F)(F)F)cc1)C(=O)C1CCCN(C(=O)c2ccc(Cl)cc2)C1 (stereo not given),i
Cc1cc(C)n(-c2nc3c(c(=O)n(C/C=C/c4ccccc4)c(=O)n3C)n2C)n1,i
CN(C)C(=O)C1CCCN(c2nc3ncccc3o2)C1 (stereo not given),25µM*
CCCCS(=O)(=O)N[C@@H]1CN(C2CCOCC2)C[C@H]1CN(C)C,i
Cc1cc(/C=C/C(=O)c2cccc(Br)c2)cc(C)c1O,i
Cc1nn2c(c1-c1ccccc1OCc1ccccc1)N(C(=O)Cc1ccccn1)CCC2,i
Cc1ccc(C)c(C(NC(=O)c2ccccc2F)c2cccnc2)c1 (stereo not given),i
Cc1cc2oc(C(=O)NCC(c3cccs3)N3CCCC3)cc(=O)c2cc1Cl (stereo not given),i
SMILES,KDM5B inh
Cc1nn(CC(=O)NCCN2CCCCCC2)c(=O)c2nc(-c3ccccc3)sc12,20µM*
COc1cccc(CN(C)CC(=O)Nc2cc(C)nn2-c2ccccc2)c1,i
CCn1c(SCC(=O)Nc2ccc(C(=O)O)cc2)nnc1-c1ccccc1Cl,i
COCCC(=O)N1CCCC(C(=O)N2CCN(c3ccccn3)CC2)CCNC(=O)CC1 (stereo not given),28µM*
CN1CCC(N(C)C(=O)c2ccc(C(F)(F)F)cc2)CC1,i
COCCOc1cc(-c2noc([C@@H]3CCCN3Cc3ccncc3)n2)ccn1,35µM*
Cc1ccc2nc(-c3ccc(NC(=O)C4CC4)cc3)oc2c1,i
c1ccc(CN2CCC[C@H]2c2nc(-c3ccc(-n4ccnc4)nc3)no2)cc1,i
Cn1cc(-c2cnc(Nc3ccncc3)c3c2CCO3)cn1,35µM*
Cc1cc(C)n(CCC(=O)NCc2cccnc2Oc2ccccc2F)n1,i
CCOc1ccc(CC(=O)N2CCC[C@H]2c2nc(-c3ccc(OC)c(OC)c3)no2)cc1,i
O=C1NCc2ccccc2CC12CCCN(Cc1ccccc1F)C2 (stereo not given),i
Fc1ccc(-n2nnnc2SCc2ccc(Cl)cc2)cc1Cl,i
CNC(=O)c1cc2cc(-c3c(C)noc3C)nc(-c3cccnc3OC)c2o1,35µM*
Cc1ccc(Cl)cc1NC(=O)C(=O)c1cn(CC(=O)N2CCOCC2)c2ccccc12,i
CCN1CC(C(=O)N2CCCC(c3ccccc3)(c3ccccc3)C2)CC1=O (stereo not given),i
O=C(O)c1ccc2c(c1)n(Cc1cccc(F)c1)c(=O)c1ccnn12,28µM*
CCN(NC(=O)c1ccc(CNC(N)=O)cc1)c1ccc(C)cc1,i
O=C(NCCc1cccnc1)c1ccc(F)cc1,i
COc1ccc2cc(CN3CCC(OC)CC3)c(-c3cccc(C)c3)nc2c1,25µM*
COc1ccc(F)cc1C1=NN(C(C)=O)C(c2ccc3nccnc3c2)C1 (stereo not given),i
Cc1cccc(N2CCN(C(=O)C3CCN(C(=O)C4CC4)CC3)CC2)n1,22µM*
O=C(c1ccc2c(c1)ncn2CCO)N1CCCC(CCc2ccccc2F)C1 (stereo not given),i
CN(C)c1ccc(NC(=S)N[C@H]2CO[C@H]3[C@@H]2OC[C@H]3OC(=O)Nc2cccc3ccccc23)cc1,i
Cc1nn(-c2ccc(F)cc2)c(Oc2ccccc2F)c1CCC(=O)NCC(C)C,i
SMILES,KDM5B inh
COc1ccc(-c2[nH]nc3ncc(C(=O)N(C)Cc4ccccc4)nc23)c(C)c1,i
CC(=O)Nc1ccc(NC(=S)NC(=O)c2ccc(Cl)cc2)cc1,i
C=C(C)Cn1c(SCCCCC)nc2c1c(=O)n(C)c(=O)n2C,i
O=C(Nc1ccc(-c2cccc(F)c2)cc1)C1CCCN(C(=O)c2ccncc2)C1 (stereo not given),i
CC(C)NC(=O)c1nc(-c2ccsc2)c2ccccn12,112µM*
COc1cccc(F)c1-c1ccc(COc2ccc3c(cnn3CCC(=O)O)c2)cc1,i
CN(C)Cc1ccc(-c2cc(-c3cn[nH]c3)c3cncn3c2)cc1,40µM*
CCC(CC)C(CNC(=O)c1n[nH]c(=O)c2ccccc12)N1CCOCC1 (stereo not given),i
CC(C)Cn1cnc2c1c(=O)n(CC(=O)NCc1ccc(Cl)cc1)c(=O)n2Cc1ccccc1,i
CN1CCN(c2cc(-c3cncc(N)c3)nc(N)n2)CC1,20µM*
CN(C)C[C@@H]1CN(c2ncccn2)C[C@H]1NC(=O)CCCc1ccccc1,32µM*
CN1CCCN(C(=O)CCC[C@@H]2[C@H]3CCCN4CCC[C@@H](CN2C)[C@@H]34)CC1,i
Cc1oc2ccn(Cc3ccc(F)cc3)c(=O)c2c1C(=O)NC1CC1,i
COCCN1C(=O)c2ccccc2C(C(=O)NCc2ccccc2)C12CCCC2 (stereo not given),i
CCOc1ccc(S(=O)(=O)NCC(C)O)c2ccccc12 (stereo not given),i
CN(C)C[C@@H]1CN(Cc2cccnc2)C[C@H]1NC(=O)C1(c2ccccc2)CC1,i
Cc1occc1-c1nc(-c2ccc(Cl)cc2)no1,i
COc1ncccc1-c1nccc2c(=O)cc(N(C)c3ccccc3)oc12,i
O=C(CCc1ncc(-c2ccc(F)cc2)o1)N1CCc2ccccc21,i
Cc1nc2cc(NC(=O)COc3cccc(C)c3C)ccc2o1,i
COc1ccc(N2C(=O)C3(CCCCC3)C2C(=O)NCCCN2CCCC2)cc1 (stereo not given),i
Cc1[nH]cnc1CN1CCNc2cc(-c3ccccc3)ncc2C1,32µM*
O=C(c1cc(-c2ccc(F)cc2)nc2ccccc12)N1CCC(c2nc(C3CCOCC3)no2)C1 (stereo not given),28µM*
CCc1ccc(CNC(=O)c2cc3c(N4CCSCC4)nc(C)cn3n2)cc1,32µM*
O=C(c1ccc(Cl)cc1)N1CCC(C(=O)N2CCN(c3ncccn3)CC2)CC1,i

# Source: PubChem
